Screening data: PubChem BioAssay, National Center for Advancing Translational Sciences (NCATS)
Rows were chosen to be rich in hits. Some 7.9% of all compounds tested hit in one or more screens of this group.
MCF10A rereplic: DNA re-replication induction in MCF 10a cells. Potency, µM (titrated, usually from 46.1 µM), for inactives: at the highest dose activity, positive = re-replication, most hits filed as activators. MCF 10A DNA re-replication, Hoechst nuclear intensity, 48 h. hit rate 2.9% among 350,000; further: % of control where 0% means no effect; nearly all actives have a fitted effect of over 50% in size
HT1080 IDH1KD tx: kills HT-1080 cells with IDH1 knockdown; HT-1080 IDH1 knockdown viability, ATP luminescence, 48 h; Potency, µM (highest dose often 46.1 µM), for the others: top-dose activity, negative = toxicity, actives largely listed as cytotoxic; hit rate 2% among 360,000; AID 686971;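 further: 0% = DMSO wells and -100% = cell-free medium wells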
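Using the IDH1-knockdown HT-1080 line run in the same batch and compound series as the NT line, viability after 48 h at 37 °C was determined by CellTiter-Glo luminescence and expressed as % activity.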
SW480 rerep: inducers of DNA re-replication in SW480 colon cancer cells; SW480 DNA re-replication, Hoechst DNA content imaging, 48 h; hit rate 1.8% among 340,000; AID 624297; Potency, µM (highest dose often 46.1 µM), for inactives: at the top dose re-replication activation, hits mostly activators; further: % of control where 0% means no effect; nearly all actives have a fitted effect of over 55% in size
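Compounds, transferred as 23 nL by pin tool, were incubated with cells for 48 hr; DNA content per nucleus was then quantified by Hoechst staining and fluorescence plate imaging.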
HT1080NT lethal: kills 2HG-producing HT-1080-NT fibrosarcoma cells | HT-1080-NT fibrosarcoma viability, CellTiter-Glo ATP luminescence, 48 h | Potency, µM (top dose mostly 46.1 µM), for inactives: at the top dose activity, negative = less viability, hits mostly cytotoxic | hit rate 1.6% among 360,000;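 further: NT is the 2HG producing partner of a matched IDH1 knockdown line; 0% = DMSO-treated cells and -100% = media-only wells without cells; nearly all actives have a fitted effect of over 55% in size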
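750 cells/well, RPMI + 5% FBS; 2 h settle, compound pin-transfer, 48 h at 37 degrees C. CellTiter-Glo 10 min RT, luminescence. Normalized to DMSO and media-only wells.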
KB-V1 MDR tox: kills drug-selected multidrug resistant KB-V1 cells | KB-V1 MDR cells viability, CellTiter-Glo, 72 h | Potency, µM (top dose mostly 46.1 µM), usual class: cytotoxic | hit rate 3.4% among 400,000 | AID 1347076; further: on the % scale 0 is the no-effect control and ±100 the full control effect; nearly all actives have a fitted effect of over 60% in size
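Cells of the MDR subline KB-V1 are plated, dosed with compound at multiple concentrations, and incubated 72 h at 37 degrees C; CellTiter-Glo is then added and luminescence read after 10 min.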
KB-3-1 cytotox: KB-3-1 parental cell cytotoxicity | KB-3-1 viability, CellTiter-Glo ATP luminescence, 72 h | Potency, µM (highest dose often 46.1 µM), hits mostly cytotoxic | hit rate 1.4% among 400,000; further: on the % scale 0 is the no-effect control and ±100 the full control effect; nearly all actives have a fitted effect of over 60% in size
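Cytotoxicity in the drug-sensitive parental line KB-3-1 was scored as loss of CellTiter-Glo luminescence following 72 h incubation with compound. Values come from curve fitting of normalized concentration-response data.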
The depositor's hits bear a star; i = inactive; ? = inconclusive; nt = not tested or not shown. The call rests on the fitted dose curve; in most records, active means well fitted curve in the direction sought with a large enough effect; inconclusive means small, poorly fitted or top-dose-only effect, or another doubt; inactive means no such curve, though single readings can be large; an effect the other way counts as inactive or inconclusive. Potency means the concentration at half of the fitted maximal effect.

SMILES | MCF10A rereplic | HT1080 IDH1KD tx | SW480 rerep | HT1080NT lethal | KB-V1 MDR tox | KB-3-1 cytotox
Cc1ccc(NS(=O)(=O)c2cc([N+](=O)[O-])ccc2NNC(=S)Nc2cccc(Cl)c2)c(C)c1 | -4% | ? | nt | ? | ? | i
CN1/C(=N\O)c2cccc3cccc1c23 | 18µM* | -18% | 19% | -22% | ? | ?
COc1cccc(C(C(=O)NC2CCCC2)N2CCN(c3cc(C)nc4ccccc34)CC2)c1OC (centres undefined) | nt | -4% | nt | -11% | ? | i
CCSc1ccccc1C(=O)N1CCCC1 | -5% | -6% | -7% | -4% | i | i
OC(CNCc1ccco1)COc1ccccc1 (centres undefined) | 8% | -23% | 17% | -6% | 0.0018µM* | i
CCOCCn1ccc2c(OCC(=O)Nc3ccc(C(N)=O)cc3)cccc2c1=O | nt | nt | nt | nt | i | i
Cc1cccc(CNC(=O)CN2C(=O)CCCc3ccccc32)c1 | nt | nt | nt | nt | i | i
CCOc1ccc(/C=C/C(=O)c2ccccc2)cc1 | 16% | 5% | 10% | 6% | i | i
Cn1c(Cl)c(C(=O)Nc2ccc(Cl)cc2)c2ccccc21 | 11% | -23% | 22% | -4% | 21µM* | 8.2µM*
Cc1ccc(NC(=O)N2CCC(n3c(C)nc4cccnc43)CC2)c(Cl)c1 | nt | nt | nt | nt | i | i
CCOC(=O)C1=C[C@@H](C(C)(C)C)N(S(=O)(=O)c2ccc(C)cc2)[C@H]1c1ccc(F)cc1 | nt | ? | nt | -29% | ? | ?
CC1(C)CCCN(Cc2c(O)ccc3c(=O)c(-c4nc5ccccc5s4)c(N)oc23)C1 | 23µM* | -5% | -9% | ? | ? | ?
CC(C)n1c(O)c(N=NC(=O)Cn2ccc(C(F)(F)F)n2)c2ccccc21 | ? | 11% | -30% | -2% | 8.2µM* | ?
COc1ccc(/C=N\NC(=O)c2c(C)nc3ccc(Br)cn23)cc1 | ? | 0.58µM* | 2.3µM* | ? | ? | ?
CN(C)CCCN(C(=O)CCOc1ccccc1)c1nc2ccc(F)cc2s1 | ? | 21µM* | ? | 18µM* | i | i
CCOC(=O)Nc1ccc2c(c1)N(C(=O)OC)c1ccccc1CC2 | ? | ? | ? | ? | 5.8µM* | ?
CCn1c2ccccc2c2cnc(N=CN(C)C)c(C#N)c21 | 3% | -1% | 0% | -4% | 7.3µM* | i
CCC(C)(C)n1nnnc1CN(Cc1ccc(Cl)cc1)Cc1ccco1 | ? | -2% | 1% | -4% | 23µM* | 21µM*
CC(C)CCNC(=O)CN1C(=O)CSc2ccc(S(=O)(=O)N3CCCCC3)cc21 | nt | nt | nt | nt | i | i
COc1ccc(CCNC(=O)Cn2nnc(-c3ccc(Cl)cc3)n2)cc1OC | nt | nt | nt | nt | i | i
Cc1ccc(C)c(N2CCN(S(=O)(=O)c3ccc(C(=O)N(C)C)s3)CC2)c1 | nt | nt | nt | nt | i | i
CCc1c(C)c2ccc3c(c2oc1=O)CN(Cc1ccccc1)CO3 | nt | nt | nt | nt | ? | i
O=C(Nc1ccc2nc(SCC(=O)N3CCc4ccccc43)sc2c1)c1cccc(F)c1 | nt | nt | nt | nt | i | i
Cn1nc(CC(=O)Nc2ccc3c(c2)OCCO3)c2ccccc2c1=O | -4% | -17% | -3% | -5% | i | ?
O=C(COC(=O)CCC1CCCC1)Nc1ccc(Cl)cc1F | -6% | 14% | 23µM* | -4% | i | i
CC(C)(C)OC(=O)N1CCCN(C(c2ccnc3ccccc23)c2nnnn2-c2ccc3c(c2)OCCO3)CC1 (centres undefined) | nt | ? | nt | 23µM* | i | ?
